Test results reported in PubChem BioAssay (NCI).
About 83,000 compounds went through this panel and 20% of them were active in at least one assay; those are over-represented in the sample as a whole.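 In brief: 96-well plates, 48 h treatment, single concentration, percent growth endpoint.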 A number with no mark means an inactive call. Calls of active or inactive are those of the source. How the source made its calls: active means growth percent below 10; inactive means the rest.

Columns and labels:
Assay in all cases: NCI-60 one-dose screen, 48 h (100 = growth as untreated, 0 = no growth, -100 = all killed)
[1] = tested on: SK-MEL-2 melanoma; settings: 10 µM unless noted
[2] = tested on: EKVX NSCLC; settings: 10 µM unless noted
[3] = tested on: SN12C renal; settings: 10 µM unless noted
[4] = tested on: TK-10 renal; settings: 10 µM unless noted
[5] = tested on: ACHN renal; settings: 10 µM unless noted
[6] = tested on: CAKI-1 renal; settings: 10 µM unless noted
[7] = tested on: A498 renal; settings: 10 µM
[8] = tested on: HL-60(TB) leukemia; settings: 10 µM unless noted
[9] = tested on: CCRF-CEM leukemia; settings: 10 µM unless noted
[10] = tested on: MOLT-4 leukemia; settings: 10 µM unless noted
[11] = tested on: SR leukemia; settings: 10 µM unless noted
[12] = tested on: OVCAR-8 ovarian; settings: 10 µM unless noted
[13] = tested on: OVCAR-5 ovarian; settings: 10 µM unless noted
[14] = tested on: OVCAR-4 ovarian; settings: 10 µM unless noted
[15] = tested on: IGROV1 ovarian; settings: 10 µM unless noted
[16] = tested on: OVCAR-3 ovarian; settings: 10 µM unless noted
[17] = tested on: HS 578T breast; settings: 10 µM unless noted
[18] = tested on: UO-31 renal; settings: 10 µM unless noted
[19] = tested on: RPMI-8226 leukemia; settings: 10 µM unless noted
[20] = tested on: SK-OV-3 ovarian; settings: 10 µM unless noted

SMILES	growth [1] [%]	growth [2] [%]	growth [3] [%]	growth [4] [%]	growth [5] [%]	growth [6] [%]	growth [7]	growth [8]	growth [9] [%]	growth [10]	growth [11] [%]	growth [12] [%]	growth [13] [%]	growth [14] [%]	growth [15] [%]	growth [16] [%]	growth [17]	growth [18] [%]	growth [19]	growth [20]
O=C1C2CC=CCC2C(=O)N1SC(Cl)(Cl)Cl (centres undefined)	122	121	97.4	115	72.3	72.8	139%	46.2%	21.6	36.3%	41.5	102	111	99.9	31.7	76.8	160%			
O=C1NC(=O)C(=Cc2cn(CCCCCCn3c4ccccc4c(=O)c4ccccc43)c3ccccc23)C(=O)N1	94	89.8	91.1		101	97.6	-49.3% (active)	78.7%	80.6	63.2%	93.5	91.8	22.6	85.8	79.2	99.2	103%	63.9	76.2%	77.5%
Oc1ccc2c3c1OC1[C@@H](O)CC[C@@]4(O)[C@@H](C2)N(CC2CCC2)CC[C@]314 (some centres undefined)	118	99.7	103	106		94	94.7%	102%	97.5	97.7%	99.5	104		98.2	103	116	105%	83.2		109%
Nc1cc2nc3ccccc3nc2cc1N	107	84.8	80.5	110	99.2	101	78.3%	87.5%	94	91.1%	82.4		99.9	84	96	92.1			80%	82.3%
C/C(=C\c1ccn(-c2ccc(N)cc2C(F)(F)F)n1)[C@@H]1C[C@@H]2O[C@]2(C)CCC[C@H](C)[C@H](O)[C@@H](C)C(=O)C(C)(C)[C@@H](O)CC(=O)O1	18.1	33.7	22.6	39.8	50	31.4	-4.95% (active)	-0.118% (active)	16.3	9.23% (active)	12.2	17.4	24.1	69.7	43.5	12.5	-10.7% (active)		5.57% (active)	0.896% (active)
